Source: PubChem (National Center for Advancing Translational Sciences (NCATS))
A selection: hits, their analogues and other compounds. The true share with any hit is near 21%.
HCV inh: qHTS Assay for Inhibitors of Hepatitis C Virus (HCV) | Huh7.5.1 HCVcc-Cre infection, luciferase reporter, 44 h | Potency, µM (doses to about 41.8 µM), inactives show at the highest dose activity change, negative = inhibition, usual class: inhibitors | 3.4% of 340,000 active | AID 651820, 2012; also: potency is read from the fitted curve at half-maximal effect; % is scaled to controls: 0 for no effect and ±100 for the full control effect
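Cells (1,000/well) were plated 4 h before compound, then infected with HCVcc-Cre virus (~0.5 moi). After 44 h further culture, infection was read as luciferase luminescence following a 15 min substrate incubation at room temperature.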
Cycloheximide cs: Cycloheximide Counterscreen for Small Molecule Inhibitors of Shiga Toxin; cell reporter, cycloheximide protein synthesis inhibition counterscreen; max response, %; 12% of 300,000 active; AID 2314, 2010; in the data active = max response mostly above about 13%, no sharp cut-off; inactive = mostly below about 14%; also: read at 38.3 µM for the half of the compounds with a filed dose; 0% is about no effect
Shiga toxin inh: A qHTS for Small Molecule Inhibitors of Shiga Toxin. Vero cells, Shiga toxin protein synthesis inhibition reporter. inhibition, % at 38.7 µM. 9.2% of 290,000 active. AID 2315, 2010; in the data active = inhibition mostly above about 28%, no sharp cut-off; inactive = mostly below about 43%; also: 0% is about no effect
Pf growth 96h: Primary qHTS for delayed death inhibitors of the malarial parasite plastid, 96 hour incubation; P. falciparum luciferase reporter growth, 96 h; Potency, µM (top dose mostly 28.7 µM), without a hit: top-dose activity change, negative = inhibition, hits mostly inhibitors; 6.9% of 320,000 active; AID 504834, 2011; also: potency is read from the fitted curve at half-maximal effect; % is scaled to controls: 0 for no effect and ±100 for the full control effect
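Readout is luminescence from an integrated firefly luciferase in P. falciparum. Red cells, 2% hematocrit and 0.05% parasitemia final, were cultured with compound through two parasite generations (96 hours) at 37 C, 5% CO2.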
AMA1-RON2 inh: qHTS for Inhibitors of AMA1-RON; Towards Development of Antimalarial Drug Lead: Primary Screen; AlphaScreen AMA1-biotinylated RON2 peptide binding; Potency, µM (series often up to 58.2 µM), without a hit: top-dose activity change, negative = inhibition, actives largely listed as inhibitors; 0.2% of 360,000 active; AID 720542, 2013;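 also: potency is read from the fitted curve at half-maximal effect; 0% = vehicle wells and -100% = peptide control; nearly all actives have a fitted effect of over 45% in size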
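AMA1 (3D7) with his tag at 25 nM final met compounds first, then biotinylated RON2 peptide at 25 nM; detection used donor plus acceptor beads, 10 µg/mL apiece, read by AlphaScreen after 30 min at room temperature.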
Pf growth 48h: Primary qHTS for delayed death inhibitors of the malarial parasite plastid, 48 hour incubation; P. falciparum luciferase growth in erythrocytes, 48 h; Potency, µM (highest dose often 28.7 µM), for inactives: top-dose activity change, negative = inhibition, usual class: inhibitors; 5.9% of 310,000 active; also: potency is read from the fitted curve at half-maximal effect; % is scaled to controls: 0 for no effect and ±100 for the full control effect
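Luciferase-expressing P. falciparum in infected erythrocytes (2% hematocrit, 0.1% parasitemia final) in RPMI 1640/0.5% Albumax were exposed to compound for 48 hours at 37 C, 5% CO2; growth read as luminescence.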
* hit, by the source's call; ? = inconclusive; nt = no result given; + = active, no number; ! = a repeat was not active; [ ] = another dose, or the depositor's remark. Unless noted, calls follow the shape of the dose curve; as a rule, active = well fitted curve in the direction sought with a large enough effect; inconclusive = small, poorly fitted or top-dose-only effect, or another doubt; inactive = no such curve, though single readings can be large; an effect the other way counts as inactive or inconclusive.

SMILES	HCV inh	Cycloheximide cs	Shiga toxin inh	Pf growth 96h	AMA1-RON2 inh	Pf growth 48h
CC(=O)c1ccc(OCc2cc(C(=O)N(C)Cc3cc(C)no3)no2)cc1	-1.8%	33.5*	39.0*	16.1%	-13.1%	12.6%
COC(=O)C1=C(c2ccc(Cl)c(C(F)(F)F)c2)C[C@@H]2CC[C@H]1N2C(=O)NCCO	17.1%	nt	nt	-6.5%	-3.1%	?
Cc1ccn2cc(-c3cnoc3C)nc2c1	1.6%	17.9	81.5	nt	0.4%	128.2%
COc1ccc([N+](=O)[O-])cc1NCc1ccccc1C	-68.3%	-3.0	14.7	-3.3%	22.4%	?
COC(=O)CC1C(=O)NCCN1C(=O)CSc1nnc(Nc2ccc(OC)cc2)s1 (configuration not stated)	4.9%	4.5	-21.0	nt	-4.3%	?
COc1ccc(-c2nnc(SCc3ccc(C(=O)O)cc3)n2C)cc1OC	6.1%	-0.9	-0.2	?	8.8%	0.0%
C/C(=N/NC(=O)c1cc(C)[nH]n1)c1ccncc1	-1.2%	17.1*	49.0*	?	53.6%	46.8%
CC1=C(C(=O)OCc2ccccc2)C(c2ccc3ccccc3c2)NC(=O)N1CCCC(=O)O (configuration not stated)	14.1%	-1.0	-3.5	68.2%	-27.1%	2.2%
CC(C)n1ncc2c(C(=O)NCCOc3ccccc3F)cc(C3CC3)nc21	?	nt	nt	nt	1.9%	nt
c1ccc(C[C@H]2CN=C(Nc3ccccc3)N2CCC2CCCC2)cc1	?	nt	nt	?	4.1%	?
CCO/C=C1\C(=O)N(c2ccccc2)C(=O)c2ccccc21	19.9%	40.4*	69.4*	0.7%[5.75 µM]	1.8%	11.9%
Cc1ccn2cc(-c3cccc(S(=O)(=O)N4CC(C)OC(C)C4)c3)nc2c1 (configuration not stated)	?	-1.0	3.8	?	0.0%	?
O=C(Nc1nnc(-c2ccncc2)s1)C1CCCO1 (configuration not stated)	24.8%	17.3*	35.1*	nt	-15.9%	45.8%
Cc1ccccc1OCC(=O)N1CCCc2ccccc21	2.9%	33.4*	+	-21.2%	1.0%	-7.5%
Oc1ccc(COCc2ccccc2)c2cccnc12	5.01µM*	68.1*	147.3*	4.15µM*!	?	3.29µM*
COc1ccnc(N=CNOCc2cccc(C(F)(F)F)c2)c1C#N	9.2%	0.7	-4.4	14.7µM*	2.8%	8.4%
COc1ccc(-c2csc(Nc3cccc(C)n3)n2)cc1C	?	55.9*	79.2*	7.8%	-3.2%	6.6%
Cc1ccccc1-n1nnnc1SCC(=O)Nc1ccc(N2CCN(C)CC2)cc1	-22.4%	-1.4	-16.3	-2.2%	0.0%	-19.9%
COC(=O)C1=CN(C(C)C)C=C(C(=O)OC)C1c1cccc(OC)c1	40.3%	-2.1	-16.6	121.8%	44.3%	?
O=C(c1ccc(Cl)cc1Cl)n1nnc2ccccc21	nt	1.9	-2.7	nt	nt	nt
O=C1c2ccccc2C(=O)N1c1ccc(Cl)cc1	nt	10.1	-10.7	28.2%	nt	nt
O=C(Nc1ccc2c(c1)OCCO2)c1ccc(Cl)c(S(=O)(=O)N2CCOCC2)c1	nt	41.8*	65.5*	3.9%[5.75 µM]	1.7%	2.62µM*
Cc1ccc(S(=O)(=O)N2CCCC2)cc1C(=O)NCc1ccccc1CN1CCCC1	0.6%	nt	nt	?	-1.4%	-29.1%
COCc1cc(N2CCCCC2)nc(-c2ccccc2)n1	5.62µM*	-1.9	-7.9	-1.4%	12.3%	1.1%
COc1ccc(C(CNC(=O)c2cccc(S(=O)(=O)Nc3ccccc3OC)c2)N2CCCC2)cc1 (configuration not stated)	-16.2%	nt	nt	13.1µM*	40.0%	?
SMILES	HCV inh	Cycloheximide cs	Shiga toxin inh	Pf growth 96h	AMA1-RON2 inh	Pf growth 48h
COC(=O)C1=C(c2ccc(Cl)c(C(F)(F)F)c2)C[C@@H]2CC[C@H]1N2C(=O)NCCOc1ccccc1	?	nt	nt	4.65µM*	-1.3%	11.7µM*
COC(=O)CC1C(=O)NCCN1C(=O)CSc1nnc(Nc2ccc(C)cc2)s1 (configuration not stated)	-14.5%	-1.9	-10.4	7.38µM*	-5.2%	nt
CC(=O)N1N=C2c3ccccc3CCC2C1c1ccc(F)cc1 (configuration not stated)	-7.7%	-0.6	-9.0	?	-3.5%	0.5%
COc1ccc(OC)c(/C=C2/Sc3ccccc3C2=O)c1	-4.4%	-1.9	19.7	-1.3%	-7.2%	?
CN1C(=O)C(=Cc2cn(CC#N)c3ccccc23)C(=O)N(C)C1=O	16.1%	-5.4	-5.2	?	-8.3%	7.2%
CCOC(=O)N1CCC(NC(=O)CSc2cc(=O)n(C)c3ccccc23)CC1	-5.3%	-4.0	-29.0	13.1µM*	-5.0%	-6.1%
COc1ccc(-n2c(C)cc(C(=O)CSc3nnc(-c4ccoc4C)n3C)c2C)cc1	?	1.6	11.7	nt	0.0%	9.28µM*
CN(Cc1ccc(OC(F)F)cc1)C(=O)C1CCN(S(=O)(=O)c2ccc3c(c2)OCCO3)CC1	6.31µM*	nt	nt	?	8.7%	?
CC(C)COCc1ccc(O)c2ncccc12	2.82µM*	-3.4	-3.8	8.2%	-82.1%	?
CCOC(=O)c1oc2ccccc2c1CN1CCCCC1	10.5%	7.1	16.7	?	8.8%	23.0%
Cc1ccc(-n2c(C)cc(C(=O)CSc3nncs3)c2C)cc1	?	45.4*	105.1*	7.9%	-6.9%	140.5%
COc1ccc([N+](=O)[O-])cc1NC(=O)Nc1ccc(OC)c(OC)c1	2.82µM*	27.3	22.8	19.0%[5.75 µM]	-27.5%	?
Cc1ccccc1CN1CCc2c(OCC(=O)N3CCCc4ccccc43)cccc2C1=O	12.6µM*	0.6	12.9	14.7µM*	-6.2%	?
O=C(COc1ccc(F)cc1)Nc1nccs1	16.0%	33.0*	50.8*	108.9%	-16.3%	121.5%
Clc1ccccc1OCCNc1nc(NCC2CC2)nc2ccsc12	nt	nt	nt	nt	-8.8%	nt
COc1ccc(SCCN2CC[C@@H](NC(=O)OCc3ccccc3)CCC2=O)cc1	?	nt	nt	?	-1.5%	?
Cc1ccc(C)c(NC(=O)c2c(Cl)nc3ccccn23)c1	?	-1.0	-4.4	-7.7%	6.3%	0.0%
COCCN1C(=O)CCC1(C)C(=O)Nc1c(C)cccc1C (configuration not stated)	nt	nt	nt	nt	23.0%	nt
CN1CCN(C2CCCCCC2)CC1	6.8%	-1.5	3.4	1.5%	-8.3%	0.0%
Cc1ccc(-c2cnn(-c3cccc(C(F)(F)F)c3)c2N)cc1	11.2µM*	40.5*	89.4*	183.7%	-7.2%	29.8%
CCOC(=O)CCc1c(C(=O)OCC)[nH]c(CC)c1C(=O)OCc1ccccc1	?	-0.9	-13.0	?	-19.9%	?
Cc1nc2c(-c3ccc(Cl)cc3)c(C)[nH]n2c(=O)c1Cc1ccccc1	?	3.2	11.4	-11.9%	75.7%	?
CCOc1ccccc1NC(=O)CSc1nnc(CNC(=O)c2cc(OC)c(OC)c(OC)c2)o1	?	5.0	11.2	?	16.1%	13.6%
CCOC(=O)c1cnc2c(-c3ccccc3)cnn2c1N	?	30.1*	90.2*	13.6%	41.2%	100.9%
COc1ccc(C(=O)Oc2c(CN3CCOCC3)cc(Cl)c3cccnc23)cc1	12.6µM*	6.0	-15.7	nt	-18.0%	14.7µM*
